Here are results for 40 compounds from PubChem BioAssay (EPA / NIEHS).

As a reminder, the AC50 is the concentration at which the activity in the assay is half-maximal.

Structures are written as SMILES. Activity calls are given as the source filed them. Rule for the calls: active = hit-call score of the fitted dose curve at least 0.9, where 1 is the maximum; inactive = score below 0.9.

Read-out in the test: Urokinase-type plasminogen activator receptor (uPAR), PLAUR (gene 5329)
Nature of the test: BSK_4H_uPAR: BioMAP Diversity Plus: 4H Assay for Urokinase-type plasminogen activator receptor (uPAR) Biomarker Activity (AID 2283030). To be noted: primary human endothelial cells (HUVEC); actives raise or lower the signal. On the procedure: BSK_4H is a cell-based, multiplexed-readout assay that uses umbilical vein endothelium, a human vascular primary cell, with measurements taken at 24 hours after chemical dosing in a 96-well plate.BSK_4HAR is an assay component measured in the BSK_4H assay. It measures uPAR antibody related to regulation of gene expression using ELISA technology.Data from the assay component BSK_4HAR was analyzed into 1 assay endpoint. This assay endpoint, BSK_4HAR, was analyzed with bidirectional fitting relative to DMSO as the negative control and baseline of activity. Using a type of binding reporter, gain or loss-of-signal activity can be used to understand changes in the signaling as they relate to the gene PLAUR. Furthermore, this assay endpoint can be referred to as a primary readout, because this assay has produced multiple assay endpoints where this one serves a signaling function. To generalize the intended target to other relatable targets, this assay endpoint is annotated to the cytokine intended target family, where the subfamily is plasmogen activator.
The levels of cell surface (or secreted, indicated by the prefix "s") biomarker endpoints were measured by ELISA. Overt cytotoxicity to cells in confluent adherent cultures (all systems other than the BT system) was assessed by measuring total protein levels using sulforhodamine B (SRB) staining in parallel cultures at the time of biomarker measurements, indicated as SRB endpoints. For proliferation assays for adherent cell types, individual cell types are cultured at sub-confluence and relative cell numbers quantified by SRB staining at time points optimized for each system (48 h: 3C and CASM3C systems; 72 h: BT and HDF3CGF systems; 96 h: SAg system). SRB was performed by staining cells with 0.1% SRB after fixation with 10% TCA and reading wells at 560 nm.Viability and proliferation of PBMC (T cells) was quantified by Alamar Blue reduction for the SAg and BT systems. For PBMC viability (referred to as PBMC Cytotoxicity within the assay endpoint names), cells were plated (75,000/well in a 96-well plate) and then chemical samples added for 1 h before addition of activators, SEB and TSST-1 (20 ng/mL final concentration each). Cells were incubated for 90 h. Then, Alamar Blue (20 uL/well) (Invitrogen, Cat DAL1100) was added for 6 h, and the plates were read with a fluorescence microplate reader at 546/580 nm (excitation/emission). For PBMC proliferation, cells were plated and activated as above but incubated for only 16 h prior to addition of Alamar Blue. Plates were read after 6 h.
Take `CC1(C)Cc2cccc(O)c2O1`: the outcome was inactive.
Same read-out and setting: to `BrCCBr` belongs “inactive”; to `O=Cc1cccc(Oc2ccccc2)c1`, “inactive”; to `ClCC(Cl)CCl`, “inactive”.
On the same count and under the same terms, the entry for `CCSC(C)CC1CC(=O)C(C(CC)=NOC/C=C/Cl)=C(O)C1` (stereo not given) is “inactive”.
Take `C=C(C)C(=O)[O][Sn]([CH2]CCC)([CH2]CCC)[CH2]CCC`: the AC50 was 0.148 µM (active).
On to `CN(C)N=O`, for which the result was inactive.
Still for that read-out and setting: to `CCC(=O)C(CC(C)N(C)C)(c1ccccc1)c1ccccc1` (stereo not given) belongs “inactive”; to `COC(=O)Cc1ccccc1`, “inactive”.
`Nc1ccc(-c2ccc(N)c(Cl)c2)cc1Cl`: the AC50 is 10.6 µM (active).
Take `CCNc1nc(NC(C)(C)C)nc(SC)n1`: the result was inactive.
Same read-out and setting: the entry for `CCOP(=S)(OCC)Oc1ccc(S(C)=O)cc1` (stereo not given) is “inactive”; for `O=C(O)C(F)(F)C(F)(F)C(F)(F)C(F)(F)C(F)(F)C(F)(F)F` it is “inactive”; for `O=C(O)C(Cl)(Cl)Cl` it is “inactive”.
As to `CCOP(=S)(OCC)Oc1nc(Cl)c(Cl)cc1Cl`, the outcome was inactive.
Same read-out and setting: the entry for `O=[N+]([O-])c1ccc(O)c([N+](=O)[O-])c1` is “inactive”; for `OCc1ccco1` it is “inactive”.
The same measure, in the same setting: the entry for `CC(C)CCCCCCOC(=O)c1ccccc1C(=O)OCCCCCCC(C)C` is “inactive”; for `ClC1(Cl)C2(Cl)C3(Cl)C4(Cl)C(Cl)(Cl)C5(Cl)C3(Cl)C1(Cl)C5(Cl)C24Cl` (stereo not given) it is “inactive”.
For the compound `CC(C)(C)CC(C)(C)c1ccc(O)cc1`, the concentration at half-maximal activity (AC50) is 9.65 µM (active).
For `Oc1cccc2cccnc12`, the outcome was inactive.
As for `C(=NC1CCCCC1)=NC1CCCCC1`, the AC50 was 8.81 µM (active).
For the compound `Cc1ccccc1N`, the outcome was inactive.
For the compound `O=C(Nc1ccc2[nH]ccc2c1)c1cc2cc(F)ccc2n1Cc1cccc(F)c1`, the AC50 was 9.25 µM (active).
On to `CC(C)(OO)c1ccccc1`, for which the result was inactive.
For `Oc1c(I)cc(I)cc1I`, the AC50 is 12.7 µM (active).
Consider `COc1cc(-c2ccc(N)c(OC)c2)ccc1N`, for which the outcome was inactive.
Regarding `O=C1C2(Cl)C3(Cl)C4(Cl)C(Cl)(Cl)C5(Cl)C3(Cl)C1(Cl)C5(Cl)C24Cl` (stereo not given), the AC50 is 9.73 µM (active).
In the case of `O=S(=O)(c1ccc(Cl)cc1)c1ccc(Cl)cc1`, the outcome was inactive.
Same read-out and setting: the entry for `C[C@]12CCC(=O)C[C@@H]1CC[C@@H]1[C@@H]2CC[C@]2(C)[C@@H](O)CC[C@@H]12` is “inactive”.
Turning to `ClC(Cl)=C(Cl)C(Cl)=C(Cl)Cl`, the AC50 is 32.2 µM (active).
Take `CC(=O)C(Cl)C(=O)N(C)C` (stereo not given): the outcome was inactive.
On the same count and under the same terms, the entry for `CCOP(=S)(OCC)SCCS(=O)(=O)CC` is “inactive”; for `C=CC(=O)OCCCCCC(C)C` it is “inactive”.
For the compound `C[C@@H]1C[C@@H]([C@H](O)CC2CC(=O)NC(=O)C2)C(=O)[C@@H](C)C1`, the AC50 was 4.3 µM (active).
Still for that read-out and setting: to `CCOC(=O)/C=C(C)/C=C/C[C@@H](C)CCCC(C)C` belongs 31.8 µM (active); to `CC(=O)[O][Hg][c]1ccccc1`, 1.74 µM (active).
The same measure, in the same setting: to `CC(C)(c1ccccc1)c1ccc(O)c(C(C)(C)c2ccccc2)c1` belongs 9.78 µM (active).
Regarding `COc1cc(OC)nc(NC(=O)NS(=O)(=O)c2ncccc2C(=O)N(C)C)n1`, the result was inactive.
Still for that read-out and setting: to `CC(C)c1ccc(CO)cc1` belongs “inactive”.
